Results as given in PubChem BioAssay AID651702 (NMMLSC, 2012).
Out of some 360,000 compounds screened, about 2,400 (0.67%) were called active.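 Rule for the calls: active = inhibition above about 55% (limit read from the data); inconclusive = no clear call, values can overlap the other calls; inactive = the rest.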 This excerpt belongs to a sample that is enriched for actives.

Assay: LAMP-1 surface exposure blockers, TALL-104 cells – cell-based, flow cytometry, MLPCN library, primary screen (AID 651702)
Conditions: TALL-104 LAMP-1 surface exposure, at 10 µM, hits give high values
For `CC(=O)OC1C2(CC3N4C(=O)C5(CO)SSC4(CC31O)C(=O)N5C)OC(C)C(C)(C)C2=O` (stereo not given), the inhibition was 74.7% (active). With `CN1CCC(OC(=O)c2cccc(F)c2)CC1` the inhibition was -4.7% (inactive). In the case of `O=C1NC(=O)N(CCc2ccc(F)cc2)C(=O)/C1=C/C=C/c1ccccc1`, the inhibition is reported as 57.4% (active). For `CCOP(=S)(OCC)C(O)CCCCCn1c(=O)c(F)cn(C2CCCO2)c1=O` (stereo not given), the inhibition was 1.5% (inactive). In the case of `COc1ccccc1CN1CCN(C(=O)Cc2ccccc2)CC1`, the inhibition is reported as 24.2% (inactive). In the case of `CCCCCCCCCCCCn1ccc(=N)cc1`, the inhibition is reported as 27.1% (inactive). In the case of `CNCC[C@H](Oc1ccc(C(F)(F)F)cc1)c1ccccc1`, the inhibition is reported as 10% (inactive). In the case of `Cc1cccc(NC(=O)N2CC3CC(C2)c2cccc(=O)n2C3)c1` (stereo not given), the inhibition is reported as -2.7% (inactive). For `Cc1cccc(OP(=O)(Oc2cccc(C)c2)OC(c2ccccc2)C(F)(F)F)c1` (stereo not given), the inhibition was 0.4% (inactive). For `O=C(CCNS(=O)(=O)c1ccccc1)Nc1ccc(Cl)cc1C(=O)c1ccccc1`, the inhibition was -5.4% (inactive). In the case of `COc1ccc(-n2c(O)c(C(C)=Nc3ccc4c(c3)CCC4)c(=O)[nH]c2=O)cc1`, the inhibition is reported as -0.2% (inactive). In the case of `O=C1NC(=O)N(Cc2ccco2)C(=O)/C1=C\c1ccc(-c2ccc(F)cc2)o1`, the inhibition is reported as 76.4% (active). For `O=C(Nc1cccc2ccccc12)N1CCC2(CC1)OCCO2`, the inhibition was -7.6% (inactive). In the case of `CCOC(=O)C1CN(C)CCC1=O` (stereo not given), the inhibition is reported as -3.9% (inactive). For `COc1ccc(Br)cc1CNCCc1cccc(Cl)c1`, the inhibition was 75.9% (active). In the case of `CN1CCC[C@@H]1CCO[C@](C)(c1ccccc1)c1ccc(Cl)cc1`, the inhibition is reported as 3.8% (inactive). In the case of `COc1ccc(CNCCc2ccc3c(c2)OCO3)c(OC)c1OC`, the inhibition is reported as 5.7% (inactive). In the case of `O=c1[nH]c(CN2CC=C(c3ccccc3)CC2)nc2scc(-c3cccs3)c12`, the inhibition is reported as -1.3% (inactive). For `Cc1cc(N2C(=O)C3CCCN3C2c2ccc(Cl)c(Cl)c2)no1` (stereo not given), the inhibition was 1.1% (inactive). For `COc1cc(-n2c(=S)[nH]c3ccc(C)cc3c2=O)c(Cl)cc1Cl`, the inhibition was 1.2% (inactive). With `O=C(CCCn1c(=O)[nH]c2cc(Cl)ccc2c1=O)N1CCC2(CC1)OCCO2` the inhibition was 2% (inactive). In the case of `O=[N+]([O-])c1ccc(C2C3C(c4ccccc4)=NC4(CCCCC4)N32)cc1` (stereo not given), the inhibition is reported as 0.6% (inactive). In the case of `COCc1cc(OC(=O)N(C)C)nc(-c2ccc(C)c(Cl)c2)n1`, the inhibition is reported as -8.4% (inactive). For `OC1/C(=C/c2ccc(C(F)(F)F)cc2)N2CCC1CC2` (stereo not given), the inhibition was -6.5% (inactive). With `COc1ccc(CNCCc2c[nH]c3ccccc23)cc1OC` the inhibition was 21.9% (inactive). With `CCOc1ccc(-c2cc(C)[n+](CCN(CC)CC)c(-c3ccc(OCC)cc3)c2)cc1` the inhibition was 77.5% (active). For `CCOC(=O)[C@]12Cc3ccccc3[C@H]1N(C1CCCCC1)C(=O)c1cc(OC)ccc12`, the inhibition was 57.3% (active). For `COC(=O)C1=C(c2ccc(Cl)c(C(F)(F)F)c2)C[C@@H]2CC[C@H]1N2C(=O)NC(C)C`, the inhibition was -10.7% (inactive). With `CCOC(=O)[C@]12Cc3cc(OC)ccc3[C@H]1N(C(C)C)C(=O)c1ccccc12` the inhibition was 3.3% (inactive). With `Cc1ccc(CN2CCCC(C(=O)c3ccc4c(c3)OCO4)C2)cc1C` (stereo not given) the inhibition was -2.3% (inactive).
